PubChem BioAssay (Tox21)
“And” between values parts separate entries of the source, which are not always exact repeats. Equal entries are not always repeated. Inconclusive results are not listed. Entries that show only a call come without a potency. Some compounds were tested as several samples or in several runs, with calls that do not always agree. The source made the active and inactive calls. Calls come from the whole dose curve; as a rule, active = well fitted curve in the direction sought with a large enough effect in the repeat runs; inconclusive = weak or mixed curves; inactive = no such curve, though single readings can be large; an effect the other way counts as inactive or inconclusive.

Columns and labels:
[1] = A CellTox Green Cytotoxicity Assay to monitor cytotoxicity in HEK293 cells - 32 hour (AID 1224881); details: CellTox Green fluorescence; series mostly up to 76.8 µM; note: nearly all actives have a fitted effect of over 40% in size
Procedure, shortened: (§1)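 Cytotoxicity was tracked continuously in HEK293 cells by a DNA-binding dye excluded from viable cells. Compounds were transferred in DMSO 5 h after seeding; fluorescence was recorded at intervals up to 40 h.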

[2] = A CellTox Green Cytotoxicity Assay to monitor cytotoxicity in HepG2 cells - 0 hour (AID 1224882); details: CellTox Green fluorescence; series mostly up to 76.8 µM; note: nearly all actives have a fitted effect of over 35% in size
Procedure, shortened: (§2)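 Real-time, homogeneous cytotoxicity readout: dead-cell DNA staining by CellTox Green in HepG2 monolayers, fluorescence measured at timed intervals up to 40 h of continuous compound exposure.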

[3] = A CellTox Green Cytotoxicity Assay to monitor cytotoxicity in HepG2 cells - 32 hour (AID 1224883); details: CellTox Green fluorescence; series mostly up to 76.8 µM; note: nearly all actives have a fitted effect of over 50% in size
Procedure, shortened: as §2

[4] = A CellTox Green Cytotoxicity Assay to monitor cytotoxicity in HEK293 cells - 8 hour (AID 1224884); details: CellTox Green fluorescence; series mostly up to 76.8 µM; note: nearly all actives have a fitted effect of over 35% in size
Procedure, shortened: as §1

[5] = qHTS RealTime-Glo MT Cell Viability Assay in HEK293 cells - 24 hour (AID 1224886); details: RealTime-Glo luminescence; series mostly up to 76.8 µM; note: nearly all actives have a fitted effect of over 50% in size
Procedure, shortened: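 Luminescence generated by NanoLuc from substrate produced by living HEK293 cells served as the viability signal. Each value reflects the reading at its stated time point during continuous 40 h compound exposure at 37 C.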

[6] = qHTS RealTime-Glo MT Cell Viability Assay in HEK293 cells - 8 hour (AID 1224887); details: RealTime-Glo luminescence; series mostly up to 76.8 µM; note: nearly all actives have a fitted effect of over 50% in size
Procedure, shortened: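 Nonlytic bioluminescent viability monitoring. HEK293 at 600 cells/well with reagent; 5 h settle; compound transfer by pintool; plates held at 37 C and read at set time points.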

[7] = A CellTox Green Cytotoxicity Assay to monitor cytotoxicity in HEK293 cells - 16 hour (AID 1224888); details: CellTox Green fluorescence; series mostly up to 76.8 µM; note: nearly all actives have a fitted effect of over 35% in size
Procedure, shortened: as §1

[8] = A CellTox Green Cytotoxicity Assay to monitor cytotoxicity in HepG2 cells - 8 hour (AID 1224890); details: CellTox Green fluorescence; series mostly up to 76.8 µM; note: nearly all actives have a fitted effect of over 45% in size
Procedure, shortened: as §2

[9] = qHTS RealTime-Glo MT Cell Viability Assay in HepG2 cells - 0 hour (AID 1224889); details: RealTime-Glo luminescence; series mostly up to 76.8 µM; note: nearly all actives have a fitted effect of over 50% in size
Procedure, shortened: (§3)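 Tox21 10K library screened in qHTS format on HepG2 cells carrying RealTime-Glo reagents. Compounds were added after a 5 h preincubation, and the luminescent signal from continuous culture was measured repeatedly during 40 h treatment.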

[10] = qHTS RealTime-Glo MT Cell Viability Assay in HepG2 cells - 16 hour (AID 1224885); details: RealTime-Glo luminescence; series mostly up to 76.8 µM; note: nearly all actives have a fitted effect of over 50% in size
Procedure, shortened: as §3
Potency is the fitted concentration of half-maximal effect.

SMILES | Potency [1] | Potency [2] | Potency [3] | Potency [4] | Potency [5] | Potency [6] | Potency [7] | Potency [8] | Potency [9] | Potency [10]
CCCCCCCCCCCC(=O)OCC(C)OC(=O)CCCCC(=O)O (configuration not stated) | inactive | inactive | inactive | inactive | inactive | inactive | inactive | inactive |  | 
CCC(C)n1ncn(-c2ccc(N3CCN(c4ccc(OC[C@H]5CO[C@](Cn6cncn6)(c6ccc(Cl)cc6Cl)O5)cc4)CC3)cc2)c1=O (some centres not stated) | inactive | inactive | inactive |  |  |  | inactive | inactive | inactive | 
CC(=O)CC(=O)Nc1ccc(S(=O)(=O)O)cc1 | inactive | inactive | inactive | inactive | inactive |  | inactive | inactive | inactive | 
CCOC(=O)Cn1cccc1-c1nc(-c2ccc(OC)cc2)c(-c2ccc(OC)cc2)s1 | inactive | inactive | inactive | inactive | inactive | inactive | inactive | inactive | inactive | 
O=C(/C=C/c1ccccc1)OC/C=C/c1ccccc1 | inactive | inactive | inactive |  | inactive |  | inactive | inactive | inactive | 
COc1ccc2c(c1)c(CC(=O)OC/C=C(\C)CC/C=C(\C)CCC=C(C)C)c(C)n2C(=O)c1ccc(Cl)cc1 | inactive | inactive | inactive |  | inactive |  | inactive | inactive | inactive | inactive
Clc1nnc(Cl)c2ccccc12 | inactive | inactive | inactive | inactive | inactive | inactive | inactive | inactive | inactive | 
O=S(=O)(O)c1ccc(N=Nc2c(O)ccc3ccccc23)cc1 | inactive | inactive | inactive | inactive |  |  | inactive | inactive |  | 
O=C1NC(=O)[C@@H]2CC=CC[C@H]12 | inactive | inactive |  | inactive | inactive | inactive | inactive | inactive | inactive | inactive
CCN(CCN)c1cccc(C)c1 | inactive | inactive | inactive | inactive | inactive | inactive | inactive | inactive |  | 
CC(=O)OCC=C(C)C | inactive | inactive |  | inactive | inactive | inactive | inactive | inactive |  | inactive
COC(=O)C1=C(C)NC(C)=C(C(=O)OCCN2CCN(C(c3ccccc3)c3ccccc3)CC2)C1c1cccc([N+](=O)[O-])c1 (configuration not stated) | inactive | inactive | inactive | inactive |  |  | inactive | inactive | inactive | 
Oc1cc(Cl)cc(Cl)c1Cl | 50.2 µM (active) | inactive | inactive |  |  |  |  | inactive | inactive | inactive
CCCC(=O)OCCc1ccccc1 | 49 µM (active) | 38.9 µM (active) | 43.6 µM (active) | 38.9 µM (active) | inactive | inactive | 43.6 µM (active) | 43.6 µM (active) |  | 
COc1c(C)c2c(c(O)c1C/C=C(\C)CCC(=O)OCCN1CCOCC1)C(=O)OC2 | inactive | inactive | inactive | inactive | inactive |  | inactive | inactive | inactive | 
O=C1C(c2[nH]c3ccc(S(=O)(=O)O)cc3c2O)=Nc2ccc(S(=O)(=O)O)cc21 | inactive | inactive | inactive |  | inactive | inactive | inactive | inactive | inactive | inactive
CCO[C@@H]1O[C@H](C(COCc2ccccc2)OCc2ccccc2)[C@H](OCc2ccccc2)[C@H]1O (some centres not stated) | inactive | inactive | inactive | inactive |  |  | inactive | inactive |  | 
O=C1CCc2ccc(OCCCCN3CCN(c4cccc(Cl)c4Cl)CC3)cc2N1 | inactive | inactive | 26.8 µM (active) | inactive | 9.52 µM (active) | 21.3 µM (active) | inactive | inactive |  | 
CC1(C)[C@@H](O)CC[C@]2(C)[C@H]3C(=O)C=C4[C@@H]5C[C@@](C)(C(=O)O)CC[C@]5(C)CC[C@@]4(C)[C@]3(C)CC[C@@H]12 | inactive | inactive |  | inactive | inactive | inactive | inactive | inactive | inactive | inactive
O=C(O)[C@H](O)[C@@H](O)[C@H](O[C@@H]1O[C@H](CO)[C@H](O)[C@H](O)[C@H]1O)[C@H](O)CO | inactive | inactive | inactive | inactive | inactive |  | inactive | inactive | inactive | 
O=C1OC2(c3ccc(O)cc3Oc3cc(O)ccc32)c2ccc(N=C=S)cc21 | 17.7 µM (active) | 15.8 µM (active) | 15.8 µM (active) | 15.8 µM (active) |  |  | 12.5 µM (active) | 15.8 µM (active) | 22.3 µM (active) | 
O=C(Nc1ccc2c(O)c(N=Nc3ccc(N=Nc4ccc(S(=O)(=O)O)cc4)cc3)c(S(=O)(=O)O)cc2c1)c1ccccc1 | inactive | inactive | inactive | inactive | inactive | inactive | inactive | inactive |  | 
Fc1ccc(C(c2ccc(F)cc2)N2CCNCC2)cc1 | inactive | inactive |  | inactive | inactive |  | inactive | inactive | inactive | inactive
CCn1c2ccccc2c2cc([N+](=O)[O-])ccc21 | inactive | inactive | inactive | inactive |  |  | inactive | inactive | inactive | 

SMILES | Potency [1] | Potency [2] | Potency [3] | Potency [4] | Potency [5] | Potency [6] | Potency [7] | Potency [8] | Potency [9] | Potency [10]
CCCCC/C=C\C/C=C\CCCCCCCC(=O)O | inactive | inactive | inactive | inactive | inactive |  | inactive | inactive | inactive | 
COc1cc(S(=O)(=O)O)c(C)cc1N=Nc1c(O)ccc2cc(S(=O)(=O)O)ccc12 | inactive | inactive | inactive | inactive | inactive | inactive | inactive | inactive |  | 
CCCCCCCC/C=C\CCCCCCCCN | 23.9 µM (active) | inactive |  | 23.9 µM (active) | 21.3 µM (active) | 23.9 µM (active) | 23.9 µM (active) |  | inactive | 23.9 µM (active)
CCN(CC)C(=O)c1cc(S(=O)(=O)Cc2ccccc2)c(N2CCC(c3ccccc3)CC2)cc1N(CC)CCN(C)C | 19.3 µM (active) | inactive | 15.3 µM (active) |  | 13.6 µM (active) |  |  | 19.3 µM (active) | inactive | 19.3 µM (active)
OC1CCCc2ccccc21 (configuration not stated) | inactive | inactive | inactive | inactive | inactive |  | inactive | inactive | inactive | 
COCCOc1cc2cc(C(=O)NC3CCN(C(C)C)CC3)n(CC(=O)Nc3ccc(Cl)cn3)c2cn1 | inactive | inactive | inactive | inactive |  |  | inactive | inactive | inactive | 
CC1=CCC(=C(C)C)CC1 | inactive | inactive | inactive | inactive | inactive |  | inactive | inactive | inactive | 
O=S(=O)(O)c1ccccc1/C=C/c1ccc(-c2ccc(/C=C/c3ccccc3S(=O)(=O)O)cc2)cc1 | inactive | inactive | inactive | inactive | inactive | inactive | inactive | inactive |  | 
CNC(=O)c1ccccc1Sc1ccc2c(/C=C/c3ccccn3)n[nH]c2c1 | inactive | inactive | inactive | inactive | 7.56 µM (active) |  | inactive | inactive |  | 
Cc1c(F)c(N2CCNC(C)C2)cc2c1c(=O)c(C(=O)O)cn2C1CC1 (configuration not stated) |  | inactive | inactive | inactive | inactive |  | inactive | inactive | inactive | inactive
CCCCOC(=O)CO |  | inactive | inactive | inactive | inactive | inactive | inactive | inactive | inactive | inactive
CC(C)=CCNc1ncnc2c1ncn2[C@@H]1O[C@H](CO)[C@@H](O)[C@H]1O | inactive |  |  | inactive | inactive |  | inactive |  | inactive | inactive
CCCCCCOC(=O)C(C)CC (configuration not stated) |  | inactive | inactive | inactive | inactive | inactive | inactive | inactive |  | inactive
Cc1cc(C)c(/C=C2\C(=O)Nc3ccccc32)[nH]1 |  | 10.7 µM (active) | 19 µM (active) | 16.9 µM (active) | inactive |  | 10.7 µM (active) | 19 µM (active) | inactive | inactive
Nc1nc(N)nc(-c2cc(Cl)ccc2Cl)n1 |  | inactive | inactive | inactive | inactive | inactive | inactive | inactive |  | inactive
Cc1ccc(O)c(N)c1 | inactive | inactive |  | inactive |  |  | inactive | inactive | inactive | inactive
Nc1ccc(C(=O)O)c(O)c1 | inactive |  | inactive | inactive | inactive | inactive | inactive |  | inactive | inactive
O=S(=O)(O)c1ccc(Nc2nc(Nc3ccc(/C=C/c4ccc(Nc5nc(Nc6ccc(S(=O)(=O)O)cc6)nc(N(CCO)CCO)n5)cc4S(=O)(=O)O)c(S(=O)(=O)O)c3)nc(N(CCO)CCO)n2)cc1 |  | inactive | inactive | inactive | inactive | inactive | inactive | inactive |  | inactive
c1ccc(C(O[C@@H]2CCCN(CCc3ccc4c(c3)OCO4)C2)c2ccccc2)cc1 | inactive | inactive |  | inactive |  |  | inactive | inactive |  | 
CCCCCCCCCCCCCC[N+](C)(C)C |  | inactive | 10.6 µM (active) and 17.4 µM (active) and 21.3 µM (active) | 47.3 µM (active) and 43.6 µM (active) | 16.8 µM (active) and 21.8 µM (active) | 53.1 µM (active) and inactive | 47.3 µM (active) and 48.9 µM (active) and 47.7 nM (active) | 18.8 µM (active) and 54.9 µM (active) and inactive | inactive | 16.8 µM (active) and 48.9 µM (active)
CC(C)CCCCCOC(=O)CCS |  | inactive | inactive | inactive | inactive | inactive | inactive | inactive | inactive | inactive
CCOc1ccc2ccccc2c1C(=O)N[C@@H]1C(=O)N2[C@@H]1SC(C)(C)[C@@H]2C(=O)O | inactive |  | inactive | inactive | inactive | inactive | inactive |  | inactive | inactive
CCCCNS(=O)(=O)c1ccc(C)cc1 |  | inactive | 4.9 µM (active) | inactive | inactive | inactive | inactive | inactive | inactive | inactive
CC[N+](CC)(CC)CCOc1ccc(/C=C/c2ccccc2)cc1 | 6.74 µM (active) | inactive |  | inactive |  | inactive | inactive | inactive | inactive | inactive
